This is an account of results in the supplement of paper PMC5499739.

Whole data set: some 16,000 sequences, median “Z-score” near -0.37, cut for the highest 2% near 3.2. The sample as a whole holds a higher share of the highest values than the screen did.

The assay concerns RBM10 RRM1-ZnF (GST-tagged construct). Put plainly: RNAcompete 7-mer binding Z-score; higher = stronger binding preference. Here is the method: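 RNAcompete: 20 pmol GST-tagged RBM10 RNA-binding constructs were incubated with a designed RNA pool of about 241,000 sequences up to 41 nt (1.5 nmol) on glutathione beads for 30 min at 4 °C and washed. Bound RNAs were identified by microarray hybridisation. Each RNA 7-mer is scored by a one-sided Z-score of its enrichment, computed over probes that contain the 7-mer within longer pool sequences.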
With ACUUGCU, the “RNAcompete 7-mer binding Z-score” value is -0.74.
Regarding AAAGGCG, the “RNAcompete 7-mer binding Z-score” value is 1.21.
With GUUUGUG, the “RNAcompete 7-mer binding Z-score” value is 0.865.
As for AGGGAAG, the “RNAcompete 7-mer binding Z-score” value came out at 4.53.
To CCCCAAA belongs -0.6.
With GUAUGUG, the “RNAcompete 7-mer binding Z-score” value was 1.07.
CAUGGAG: the “RNAcompete 7-mer binding Z-score” value is 1.48.
To GAGGGGC belongs 2.44.
With UCAGUAA, the “RNAcompete 7-mer binding Z-score” value came out at -0.461.
The result for GGGAAAG reads 4.79.
With UUUGGGG, the “RNAcompete 7-mer binding Z-score” value was 2.72.
To AAUGGUG belongs 2.79; to UCCGGCG, -0.275.
In the case of UAAGGGG, the “RNAcompete 7-mer binding Z-score” value was 3.27.
GGAGGGU: the “RNAcompete 7-mer binding Z-score” value is 3.97.
Regarding UGGGUGA, the “RNAcompete 7-mer binding Z-score” value came out at 3.38.
Take CUCGCAG: the “RNAcompete 7-mer binding Z-score” value was -0.11.
Take GGGGGAU: the “RNAcompete 7-mer binding Z-score” value is 3.32.
The result for CUAGGGG reads 2.46; that for UUUUAAC, -0.818; that for GGUGGAA, 3.81.
For the sequence CUGUUAA, the “RNAcompete 7-mer binding Z-score” value was found to be -0.779.
Turning to UGACAGG, the “RNAcompete 7-mer binding Z-score” value amounted to 2.13.
In the case of UGAGGAG, the “RNAcompete 7-mer binding Z-score” value was found to be 1.86.
For UGGGGCU, the “RNAcompete 7-mer binding Z-score” value stood at 2.3.
As for UGGAUUC, the “RNAcompete 7-mer binding Z-score” value was -0.0414.
As for CGGAAGC, the “RNAcompete 7-mer binding Z-score” value was determined as 0.283.
As for AAAGGGA, the “RNAcompete 7-mer binding Z-score” value amounted to 4.42.
With GGGGUUC, the “RNAcompete 7-mer binding Z-score” value was 1.79.
To AGCUGUU belongs -0.737; to AUAGGGA, 2.86; to GGUGUGU, 1.7.
Consider GCUGGGU, for which the “RNAcompete 7-mer binding Z-score” value was found to be 2.3.
For the sequence UAGCGGA, the “RNAcompete 7-mer binding Z-score” value came to 1.13.
The result for GGACGUA reads 0.833; that for CCAUCUG, -0.772; that for AGCGGAA, 2.07.
With GAAAAGG, the “RNAcompete 7-mer binding Z-score” value is 4.26.
With GGCCUGC, the “RNAcompete 7-mer binding Z-score” value amounted to -0.428.
Take CGAACGA: the “RNAcompete 7-mer binding Z-score” value came to -0.123.
On to AGUGGGU, for which the “RNAcompete 7-mer binding Z-score” value came out at 3.49.
In the case of GAUAUGC, the “RNAcompete 7-mer binding Z-score” value was -0.0577.
In the case of CGUAAAG, the “RNAcompete 7-mer binding Z-score” value worked out at -0.116.
For UCUGGGU, the “RNAcompete 7-mer binding Z-score” value was 0.81.
Take UUGGGUU: the “RNAcompete 7-mer binding Z-score” value is 2.66.
As to GAGGAUA, the “RNAcompete 7-mer binding Z-score” value worked out at 2.15.
As to UCUGGGA, the “RNAcompete 7-mer binding Z-score” value is 0.508.
Turning to UUCGUUG, the “RNAcompete 7-mer binding Z-score” value amounted to -0.162.
Regarding UCGGGAA, the “RNAcompete 7-mer binding Z-score” value was determined as 1.33.
Take GGAUUGU: the “RNAcompete 7-mer binding Z-score” value was 1.22.
Regarding GUGUGGG, the “RNAcompete 7-mer binding Z-score” value is 3.93.
Turning to UGGGUAU, the “RNAcompete 7-mer binding Z-score” value is 2.37.
Take GGGAAAA: the “RNAcompete 7-mer binding Z-score” value was found to be 3.4.
The result for UGGGAGG reads 4.4; that for CAGGGGU, 3.01; that for UAGGGCG, 2.22.
Turning to GGGUAGG, the “RNAcompete 7-mer binding Z-score” value was 4.65.
In the case of CGGUGGU, the “RNAcompete 7-mer binding Z-score” value was 1.64.
The result for GAAGGUU reads 2.87; that for UUGUGGG, 2.83.
As for UGUUAUC, the “RNAcompete 7-mer binding Z-score” value was -0.457.
UAAUGGA: the “RNAcompete 7-mer binding Z-score” value was 1.93.
As for GGUGGCA, the “RNAcompete 7-mer binding Z-score” value is 2.02.
Take UAGCGGC: the “RNAcompete 7-mer binding Z-score” value is -0.132.
The result for GAACGGC reads 0.693.
For the sequence GAGCGGC, the “RNAcompete 7-mer binding Z-score” value was determined as 1.44.
On to GUGGGCG, for which the “RNAcompete 7-mer binding Z-score” value was determined as 3.
For the sequence GCAAGGU, the “RNAcompete 7-mer binding Z-score” value was 1.94.
Take GGAAUGG: the “RNAcompete 7-mer binding Z-score” value is 4.85.
To UCCAGAG belongs -0.35.
Turning to UGGAACG, the “RNAcompete 7-mer binding Z-score” value is 2.13.
The result for AAUUCAG reads -0.496.
Consider GGGGGCG, for which the “RNAcompete 7-mer binding Z-score” value came out at 2.47.
To CUGGUGG belongs 1.64; to GGAAUGU, 1.94.
Regarding AAUAUGG, the “RNAcompete 7-mer binding Z-score” value was 1.09.
To UGGUUGA belongs 2.02.
With GAGCGGA, the “RNAcompete 7-mer binding Z-score” value was determined as 3.98.
With UUUAGGG, the “RNAcompete 7-mer binding Z-score” value turned out to be 1.65.
For the sequence GGGGAGA, the “RNAcompete 7-mer binding Z-score” value amounted to 3.3.
As to AGAAAGG, the “RNAcompete 7-mer binding Z-score” value came to 4.58.
Consider UGUGGAG, for which the “RNAcompete 7-mer binding Z-score” value was 2.62.
AUACAUA: the “RNAcompete 7-mer binding Z-score” value was -0.269.
Regarding GGACGGG, the “RNAcompete 7-mer binding Z-score” value was determined as 4.52.
GAGCUGG: the “RNAcompete 7-mer binding Z-score” value was 1.88.
For the sequence UUGGGAG, the “RNAcompete 7-mer binding Z-score” value was determined as 2.68.
Turning to AAACCCC, the “RNAcompete 7-mer binding Z-score” value is -0.597.
AGUAGGG: the “RNAcompete 7-mer binding Z-score” value came out at 4.16.
Regarding UGCGACA, the “RNAcompete 7-mer binding Z-score” value was -0.145.
Regarding CGGUUGG, the “RNAcompete 7-mer binding Z-score” value was determined as 2.56.
Turning to GAUACGU, the “RNAcompete 7-mer binding Z-score” value is -0.022.
Consider UGGGAAU, for which the “RNAcompete 7-mer binding Z-score” value came out at 2.53.
With UUUGACC, the “RNAcompete 7-mer binding Z-score” value came to -0.88.
On to AACGCUG, for which the “RNAcompete 7-mer binding Z-score” value was -0.5.
The result for CGGAGAA reads 1.36; that for UUGGGGC, 1.95.
The result for UACCCAG reads -0.659.
As to GUAGGUA, the “RNAcompete 7-mer binding Z-score” value was 2.15.
Take UCCAACC: the “RNAcompete 7-mer binding Z-score” value worked out at -0.805.
To CUGUUCU belongs -0.847; to GGUAUGG, 4.22.
Consider ACGCCAU, for which the “RNAcompete 7-mer binding Z-score” value was -0.665.
On to UUAGAAU, for which the “RNAcompete 7-mer binding Z-score” value is -0.152.
As for AGCUUAC, the “RNAcompete 7-mer binding Z-score” value amounted to -0.639.
To UGGGGAC belongs 3.17; to GGGGUGG, 4.71; to AGGGAGU, 2.96.
On to AGAUAGU, for which the “RNAcompete 7-mer binding Z-score” value is 0.0853.
Consider GAUGGAA, for which the “RNAcompete 7-mer binding Z-score” value was found to be 3.36.
On to ACAGGGU, for which the “RNAcompete 7-mer binding Z-score” value turned out to be 2.94.
In the case of AUGACGG, the “RNAcompete 7-mer binding Z-score” value is 1.39.
Regarding UGAGGGG, the “RNAcompete 7-mer binding Z-score” value amounted to 3.64.
On to AUUGAGG, for which the “RNAcompete 7-mer binding Z-score” value is 1.63.
The result for GGGGCGA reads 2.46; that for UGGCGGA, 1.83; that for GAGGGAC, 2.06.
UGGGUUA: the “RNAcompete 7-mer binding Z-score” value came to 3.28.
